# Unmarked numbers belong to inactive results. Records with an inconclusive call do not appear. Active and inactive are the calls of the source. Unless noted, the call rests on the fitted dose curve; in most records, active means well fitted curve in the direction sought with a large enough effect; inconclusive means small, poorly fitted or top-dose-only effect, or another doubt; inactive means no such curve, though single readings can be large; an effect the other way counts as inactive or inconclusive.
# How the values were obtained:
# [1] = target: Lysosomal acid glucosylceramidase (Homo sapiens) (UniProt P04062); assay: Glucocerebrosidase-p2 (AID 348; in the data active means potency below about 10 µM; further: potency means the concentration at half of the fitted maximal effect); details: purified GBA, blue fluorogenic substrate, 40 min
# Summary of the method: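 Compounds titrated from 0.6 nM upwards against 0.2 nM enzyme in pH 5.9 citric acid/KH2PO4, taurocholate, tween-20; blue fluorogenic substrate 80 uM, 40 min room temperature, stopped and read Ex 365/Em 440 for AC50.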
# [2] = AP1 Signaling Pathway (AID 357; active means well fitted curve in either direction with a large enough effect, not every such curve was filed as active;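 further: ME-180 reporter cells stimulated with EGF at its EC50 level; on the % scale 0 is the no-effect control and ±100 the full control effect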); details: ME-180 AP-1-bla reporter, EGF-induced, beta-lactamase ratio, 5 h; at 7.69 µM (top of the series) unless noted
# Summary of the method: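 Modulation of EGF-driven AP-1 transcription was assessed with a beta-lactamase reporter in ME-180 cells. Compound and EC50 EGF were co-incubated 5 hours at 37 °C before 2.5-hour CCF4 loading at room temperature and dual-emission reading.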
# [3] = target: Cytochrome P450 1A2 (Homo sapiens) (UniProt P05177); assay: p450-cyp1a2 (AID 410; calls by dose curve; further: potency means the concentration at half of the fitted maximal effect); details: recombinant CYP1A2, luciferin-ME demethylation, luminescence; series mostly up to 57 µM
# Summary of the method: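 Human CYP1A2 (20nM) demethylated Luciferin-ME at its Km (100uM) in 100mM KPO4. After 10 min compound preincubation, NADPH regeneration ran the reaction 60 min at room temperature. Luciferin was read by luminescence, normalized to 57 uM furafylline.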
# [4] = NFAT Signaling Pathway (AID 444; active means well fitted curve in either direction with a large enough effect, not every such curve was filed as active;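 further: carbachol stimulus at about its EC50 of 1 µM final; on the % scale 0 is the no-effect control and ±100 the full control effect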); details: Jurkat NFAT-bla M1, carbachol, beta-lactamase ratio, 5 h; at 7.69 µM (top of the series) unless noted
# Summary of the method: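 Read-out: CCF4 FRET ratio (460 nm/530 nm) after 1 h RT dye loading, used for %activity and AC50 from titration series. Cells: Jurkat NFAT-β-lactamase/M1 line, treated with compound plus 1 uM carbachol for 5 h, 37 °C.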
# [5] = Stat Signaling Pathway (AID 446; active means well fitted curve in either direction with a large enough effect, not every such curve was filed as active;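 further: ME-180 cervical cancer cells given 40 pM IL-6 alongside compound; SIE-controlled beta-lactamase reporter measured as 460/530 nm FRET emission ratio; on the % scale 0 is the no-effect control and ±100 the full control effect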); details: ME-180 SIE beta-lactamase reporter, IL-6 stimulated, 5 h; at 7.69 µM (top of the series) unless noted
# Summary of the method: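 ME-180 SIE-bla cells; overnight plating; cpd + IL-6 40 pM, 5 h, 37 C; LiveBLAzer 2.5 h RT; 460/530 nm emission ratio. Normalized to 300 pM IL-6 and 125 nM JAK inhibitor controls.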
# [6] = target: Glucocorticoid receptor (Homo sapiens) (UniProt P04150); assay: GR-GFP Redistribution (AID 450;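 active means compounds whose dose series gives a full or clear partial fitted curve of increased nuclear translocation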; further: potency means the concentration at half of the fitted maximal effect); details: U2OS GR-GFP nuclear translocation, laser cytometry, 2 h
# [7] = target: Glucocorticoid receptor (Homo sapiens) (UniProt P04150); assay: GR-EFC Redistribution (AID 451; calls by dose curve; further: potency means the concentration at half of the fitted maximal effect); details: CHO-K1 GR-EFC translocation, beta-gal luminescence, 2 h
# Summary of the method: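 Translocation of GR-ED fusion to nuclear EA restores b-gal, read by luminescence after 1 h room-temperature detection. Engineered CHO-K1 biosensor cells, 1,000/well, exposed 2 h at 37 C to titrations up to 46 uM final.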
# [8] = target: Mitogen-activated protein kinase 10 (Mus musculus) (UniProt Q61831); assay: JNK3 AlphaScreen Assay (AID 530; active means well fitted curve in either direction with a large enough effect, not every such curve was filed as active;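 further: kinase came from lysate of stimulated human HepG2 cells; signal reports phosphorylation of biotinylated GST-cJun 1-79 at Ser73 with 10 µM ATP; on the % scale 0 is the no-effect control and ±100 the full control effect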); details: JNK3 lysate, c-Jun phosphorylation; series mostly up to 57.1 µM
# Summary of the method: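 Room-temperature AlphaScreen kinase assay; pre-activated HepG2 lysate as JNK3 source, biotin-GST-cJun(1-79) substrate, 10 uM ATP, compound 15 min preincubation.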
# [9] = target: Cytochrome P450 2C9 (Homo sapiens) (UniProt P11712); assay: qHTS Assay for Inhibitors and Substrates of Cytochrome P450 2C9 (AID 883); details: recombinant CYP2C9, luciferin-H luminescence, 60 min; series mostly up to 57.1 µM; further: nearly all actives have a fitted effect of over 60% in size; further: potency means the concentration at half of the fitted maximal effect
# Summary of the method: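 Turnover of Luciferin-H (100uM, KM) by 10nM human CYP2C9 was measured over 60 min at 37C with NADPH regeneration; inhibitors and some substrates reduce luminescence. Data normalized to sulphaphenazole 57uM.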
# [10] = target: Cytochrome P450 3A4 (Homo sapiens) (UniProt P08684); assay: qHTS Assay for Inhibitors and Substrates of Cytochrome P450 3A4 (AID 884); details: recombinant CYP3A4, Luciferin-PPXE luminescence; series mostly up to 57.1 µM; further: potency means the concentration at half of the fitted maximal effect; nearly all actives have a fitted effect of over 50% in size
# Summary of the method: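 20 nM human CYP3A4 with 25 uM Luciferin-PPXE (at KM) in 200 mM KPO4, preincubated 10 min with compound; NADPH regeneration started a 60 min RT reaction. Luciferin detected by luminescence, normalized to 57 uM ketoconazole as full inhibition.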
# [11] = target: Cytochrome P450 3A4 (Homo sapiens) (UniProt P08684); assay: qHTS Assay for Activators of Cytochrome P450 3A4 (AID 885); details: recombinant CYP3A4, Luciferin-PPXE luminescence, 60 min; series mostly up to 57.1 µM; further: nearly all actives have a fitted effect of over 65% in size
# Summary of the method: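 20nM CYP3A4 + 25uM Luciferin-PPXE (=KM), 200mM KPO4; cpd 10 min RT; NADPH regen, 60 min RT; stop w/ detection buffer, 20 min; luminescence. Normalized to 57 uM ketoconazole.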
# [12] = target: Cytochrome P450 2C19 (Homo sapiens) (UniProt P33261); assay: qHTS Assay for Inhibitors and Substrates of Cytochrome P450 2C19 (AID 899); details: recombinant CYP2C19, luciferin-H EGE luminescence; series mostly up to 57.1 µM; further: potency means the concentration at half of the fitted maximal effect; nearly all actives have a fitted effect of over 60% in size
# Summary of the method: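 Reactions contain 5nM enzyme, 10uM Luciferin-H EGE (KM) and 50mM KPO4; compound preincubates 10 min at 37C, NADPH regeneration starts turnover for 60 min. Luminescence after detection reagent gives activity.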
# [13] = target: Ubiquitin carboxyl-terminal hydrolase 1 (Homo sapiens) (UniProt O94782); assay: Inhibitors of USP1/UAF1: Pilot qHTS (AID 504865); details: purified USP1/UAF1, Ub-rhodamine cleavage fluorescence; series mostly up to 54.9 µM;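 further: rhodamine fluorescence freed from ubiquitin-rhodamine substrate followed over time; top concentration of the series differs between compounds; on the % scale 0 is the no-effect control and ±100 the full control effect; nearly all actives have a fitted effect of over 35% in size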
# Summary of the method: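 In 50mM HEPES pH 7.8 containing 0.5mM EDTA, 1mM TCEP, 0.1 mg/ml BSA and 0.01% Tween-20, 1nM USP1/UAF1 is exposed to compound for 15 min, then Ub-Rho (150nM final) is added and fluorescence is read over time.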
# [14] = Primary qHTS for small molecule stabilizers of the endoplasmic reticulum resident proteome: Secreted ER Calcium Modulated Protein (SERCaMP) assay (AID 1508630); details: SH-SY5Y GLuc-SERCaMP (Gaussia luciferase released on ER calcium loss) secretion, thapsigargin, luminescence; series mostly up to 38.4 µM; further: on the % scale 0 is the no-effect control and ±100 the full control effect
# Summary of the method: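 GLuc-SERCaMP-expressing SH-SY5Y cells, pretreated 16 h with compound, are challenged with thapsigargin to empty ER calcium stores; after 4 h, coelenterazine is added directly to the medium and luminescence is imaged.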
# [15] = target: 3',5'-cyclic-AMP phosphodiesterase 4B (Homo sapiens) (UniProt Q07343); assay: qHTS Assay for Inhibitors of PDE-IV (AID 607; active means well fitted activation curve with a large enough effect in the main read-out, with a control signal flat, not every such curve was filed as active; further: % of control where 0% means no effect); details: HEK293 ACTOne CNG channel cells, membrane potential fluorescence; series mostly up to 22.9 µM
# Summary of the method: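 ACTOne HEK293 cells carry a modified cAMP-gated CNG channel and express endogenous PDE4; plated 1000 cells/well, compounds up to 22.9 uM final. Membrane-potential dye fluorescence (ex 535/em 590) was read; parental cells received 10 uM forskolin + 100 uM RO 20-1724.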
# [16] = Confirmation and Secondary Assay for Modulators of Hemoglobin Beta Chain Splicing at IVS2 654 locus (AID 910); details: HeLa EGFP-654 splicing reporter, GFP fluorescence, 48 h; series mostly up to 38.3 µM;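 further: HeLa cells stably carrying EGFP split by mutant beta-globin IVS2-654 intron; per-well total GFP intensity by laser scanning cytometry after 2-day treatment; % of control where 0% means no effect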
# Summary of the method: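 Readout: per-well total peak green fluorescence (488 nm ex, 500–520 nm em) from objects 5–250 µm, reflecting correct splicing of an EGFP-654 reporter. Compounds were applied for 2 days at 37 °C to overnight-plated HeLa EGFP-654 cells; controls were DMSO and 500 nM IVS2-654 PNA.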
# [17] = Confirmation and Secondary Assay for Modulators of Hemoglobin Beta Chain Splicing at IVS2 705 locus (AID 930); details: HeLa EGFP-705 splicing reporter, GFP fluorescence, 48 h; series mostly up to 38.3 µM;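 further: HeLa cells stably expressing the EGFP-705 splicing reporter; GFP fluorescence per well restored by corrected splicing of the IVS2-705 intron in EGFP; % of control where 0% means no effect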
# Summary of the method: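 Secondary splice-site specificity test uses HeLa expressing CMV-driven EGFP interrupted by IVS2-705; cells were treated 2 days at 37C with 500 nM antisense PNA as positive control.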
# 3',5'-cyclic-AMP phosphodiesterase 4B (Homo sapiens), sequence (Q07343 whole entry, looked up): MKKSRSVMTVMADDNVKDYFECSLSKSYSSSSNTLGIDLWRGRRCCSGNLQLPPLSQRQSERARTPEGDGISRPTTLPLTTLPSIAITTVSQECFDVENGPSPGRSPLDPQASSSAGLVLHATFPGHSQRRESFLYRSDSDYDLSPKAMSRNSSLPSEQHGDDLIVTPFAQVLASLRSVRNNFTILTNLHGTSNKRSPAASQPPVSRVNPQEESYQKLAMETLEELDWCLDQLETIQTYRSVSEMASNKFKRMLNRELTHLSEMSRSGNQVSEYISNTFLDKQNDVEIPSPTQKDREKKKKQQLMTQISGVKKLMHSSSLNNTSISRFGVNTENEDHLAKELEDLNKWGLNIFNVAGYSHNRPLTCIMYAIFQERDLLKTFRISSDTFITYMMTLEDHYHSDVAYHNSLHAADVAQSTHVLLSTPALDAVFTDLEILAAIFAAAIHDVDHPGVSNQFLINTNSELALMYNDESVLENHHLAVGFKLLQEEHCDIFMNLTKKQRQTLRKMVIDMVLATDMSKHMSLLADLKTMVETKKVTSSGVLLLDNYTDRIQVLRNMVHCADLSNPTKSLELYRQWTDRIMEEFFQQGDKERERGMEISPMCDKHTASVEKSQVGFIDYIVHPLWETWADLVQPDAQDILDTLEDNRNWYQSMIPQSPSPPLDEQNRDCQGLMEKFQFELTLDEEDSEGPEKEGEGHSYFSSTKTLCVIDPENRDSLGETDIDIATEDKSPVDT
# Cytochrome P450 1A2 (Homo sapiens), sequence (P05177 whole entry, looked up): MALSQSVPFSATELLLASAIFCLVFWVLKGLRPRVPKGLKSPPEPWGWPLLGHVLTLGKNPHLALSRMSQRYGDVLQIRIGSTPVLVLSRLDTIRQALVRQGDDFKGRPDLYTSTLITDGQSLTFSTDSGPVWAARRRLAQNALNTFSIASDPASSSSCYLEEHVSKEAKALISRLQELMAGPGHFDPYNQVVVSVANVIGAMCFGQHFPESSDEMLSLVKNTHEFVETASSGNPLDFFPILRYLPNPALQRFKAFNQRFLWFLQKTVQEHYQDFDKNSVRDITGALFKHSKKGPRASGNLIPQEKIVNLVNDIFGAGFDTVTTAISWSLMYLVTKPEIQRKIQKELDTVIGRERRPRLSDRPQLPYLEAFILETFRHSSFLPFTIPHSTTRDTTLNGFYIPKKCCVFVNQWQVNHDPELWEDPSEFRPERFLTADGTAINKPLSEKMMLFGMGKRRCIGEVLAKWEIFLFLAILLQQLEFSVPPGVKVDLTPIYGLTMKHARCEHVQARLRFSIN
# Lysosomal acid glucosylceramidase (Homo sapiens), sequence (P04062 whole entry, looked up): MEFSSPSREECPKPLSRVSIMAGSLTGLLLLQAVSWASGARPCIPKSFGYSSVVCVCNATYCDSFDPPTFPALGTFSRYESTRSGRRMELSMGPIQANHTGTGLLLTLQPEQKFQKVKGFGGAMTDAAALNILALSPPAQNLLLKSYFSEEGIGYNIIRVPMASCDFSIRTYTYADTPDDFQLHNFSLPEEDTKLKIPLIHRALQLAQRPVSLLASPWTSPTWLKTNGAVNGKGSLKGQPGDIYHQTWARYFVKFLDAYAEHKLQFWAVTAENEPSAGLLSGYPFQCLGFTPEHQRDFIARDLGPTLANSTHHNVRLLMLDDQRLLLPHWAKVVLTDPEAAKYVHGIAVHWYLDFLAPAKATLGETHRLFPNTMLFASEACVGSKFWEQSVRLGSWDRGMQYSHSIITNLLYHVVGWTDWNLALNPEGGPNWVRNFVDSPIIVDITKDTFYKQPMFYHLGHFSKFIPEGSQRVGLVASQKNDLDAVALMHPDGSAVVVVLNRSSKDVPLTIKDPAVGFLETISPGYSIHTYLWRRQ
# Glucocorticoid receptor (Homo sapiens), sequence (P04150 whole entry, looked up, the tested form may be a part): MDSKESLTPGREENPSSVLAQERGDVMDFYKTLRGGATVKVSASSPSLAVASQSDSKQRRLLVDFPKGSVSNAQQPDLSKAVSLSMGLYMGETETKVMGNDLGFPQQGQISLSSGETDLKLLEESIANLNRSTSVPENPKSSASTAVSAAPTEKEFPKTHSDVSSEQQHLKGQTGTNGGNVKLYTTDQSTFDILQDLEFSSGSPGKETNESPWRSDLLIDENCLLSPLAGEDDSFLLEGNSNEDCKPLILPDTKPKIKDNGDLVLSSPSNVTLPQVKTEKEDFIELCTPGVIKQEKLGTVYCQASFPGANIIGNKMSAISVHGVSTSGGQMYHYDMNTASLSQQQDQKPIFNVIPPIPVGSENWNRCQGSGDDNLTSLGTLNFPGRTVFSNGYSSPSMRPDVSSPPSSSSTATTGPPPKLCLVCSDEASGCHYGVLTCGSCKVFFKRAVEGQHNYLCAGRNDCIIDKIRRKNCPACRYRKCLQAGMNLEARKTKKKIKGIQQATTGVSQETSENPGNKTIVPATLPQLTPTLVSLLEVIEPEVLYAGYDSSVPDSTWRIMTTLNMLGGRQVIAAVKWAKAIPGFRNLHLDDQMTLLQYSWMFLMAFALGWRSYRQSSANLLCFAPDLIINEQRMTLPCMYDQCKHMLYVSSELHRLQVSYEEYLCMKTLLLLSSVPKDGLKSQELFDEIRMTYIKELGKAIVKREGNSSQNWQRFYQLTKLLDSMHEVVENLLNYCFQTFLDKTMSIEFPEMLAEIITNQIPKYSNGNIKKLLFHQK
# Ubiquitin carboxyl-terminal hydrolase 1 (Homo sapiens), sequence (O94782 whole entry, looked up): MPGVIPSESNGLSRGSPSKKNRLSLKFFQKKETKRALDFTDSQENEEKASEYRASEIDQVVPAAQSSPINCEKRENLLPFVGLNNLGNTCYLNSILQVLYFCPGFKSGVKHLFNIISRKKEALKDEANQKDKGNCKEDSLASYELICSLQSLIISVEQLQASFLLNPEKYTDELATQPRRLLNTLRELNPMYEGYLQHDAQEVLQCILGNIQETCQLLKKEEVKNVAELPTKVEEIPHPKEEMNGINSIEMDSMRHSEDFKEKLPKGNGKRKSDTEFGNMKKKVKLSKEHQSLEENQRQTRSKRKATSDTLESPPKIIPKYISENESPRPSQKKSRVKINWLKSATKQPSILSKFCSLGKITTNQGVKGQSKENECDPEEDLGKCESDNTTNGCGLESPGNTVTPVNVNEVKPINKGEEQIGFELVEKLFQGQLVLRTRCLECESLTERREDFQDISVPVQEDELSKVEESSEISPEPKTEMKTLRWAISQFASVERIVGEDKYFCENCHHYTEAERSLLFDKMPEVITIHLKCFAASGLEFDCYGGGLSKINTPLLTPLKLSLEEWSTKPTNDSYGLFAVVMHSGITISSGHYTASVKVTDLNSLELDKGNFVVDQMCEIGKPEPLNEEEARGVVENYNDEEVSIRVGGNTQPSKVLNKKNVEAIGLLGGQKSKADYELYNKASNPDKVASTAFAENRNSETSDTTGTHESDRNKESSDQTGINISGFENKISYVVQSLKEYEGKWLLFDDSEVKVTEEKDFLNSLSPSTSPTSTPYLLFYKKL
# Cytochrome P450 3A4 (Homo sapiens), sequence (P08684 whole entry, looked up): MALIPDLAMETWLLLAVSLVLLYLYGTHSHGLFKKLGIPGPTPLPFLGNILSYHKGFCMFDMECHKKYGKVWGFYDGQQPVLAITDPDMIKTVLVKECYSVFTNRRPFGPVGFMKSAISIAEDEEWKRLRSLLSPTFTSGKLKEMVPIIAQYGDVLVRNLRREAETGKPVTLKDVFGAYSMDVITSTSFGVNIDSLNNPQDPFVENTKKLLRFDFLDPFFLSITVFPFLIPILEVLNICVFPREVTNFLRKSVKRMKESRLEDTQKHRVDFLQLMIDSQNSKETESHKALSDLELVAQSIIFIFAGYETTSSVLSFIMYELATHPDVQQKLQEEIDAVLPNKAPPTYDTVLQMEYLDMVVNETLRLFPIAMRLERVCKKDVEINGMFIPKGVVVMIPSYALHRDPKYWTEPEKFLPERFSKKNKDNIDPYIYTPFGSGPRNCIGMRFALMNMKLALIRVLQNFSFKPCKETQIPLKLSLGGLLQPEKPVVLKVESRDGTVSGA
# Cytochrome P450 2C19 (Homo sapiens), sequence (P33261 whole entry, looked up): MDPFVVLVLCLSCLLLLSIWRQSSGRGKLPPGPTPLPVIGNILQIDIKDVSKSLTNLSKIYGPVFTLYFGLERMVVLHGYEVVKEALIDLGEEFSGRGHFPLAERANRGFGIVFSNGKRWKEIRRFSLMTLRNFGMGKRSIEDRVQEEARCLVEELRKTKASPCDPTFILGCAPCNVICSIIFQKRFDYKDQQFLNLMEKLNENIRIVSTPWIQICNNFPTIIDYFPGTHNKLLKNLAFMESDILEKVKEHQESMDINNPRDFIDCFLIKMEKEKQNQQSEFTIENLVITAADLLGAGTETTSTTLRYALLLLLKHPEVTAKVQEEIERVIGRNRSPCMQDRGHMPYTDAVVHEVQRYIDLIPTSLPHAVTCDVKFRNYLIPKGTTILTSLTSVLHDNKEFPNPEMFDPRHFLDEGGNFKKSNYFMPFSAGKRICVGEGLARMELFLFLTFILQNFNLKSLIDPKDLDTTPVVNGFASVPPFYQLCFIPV
# Cytochrome P450 2C9 (Homo sapiens), sequence (P11712 whole entry, looked up): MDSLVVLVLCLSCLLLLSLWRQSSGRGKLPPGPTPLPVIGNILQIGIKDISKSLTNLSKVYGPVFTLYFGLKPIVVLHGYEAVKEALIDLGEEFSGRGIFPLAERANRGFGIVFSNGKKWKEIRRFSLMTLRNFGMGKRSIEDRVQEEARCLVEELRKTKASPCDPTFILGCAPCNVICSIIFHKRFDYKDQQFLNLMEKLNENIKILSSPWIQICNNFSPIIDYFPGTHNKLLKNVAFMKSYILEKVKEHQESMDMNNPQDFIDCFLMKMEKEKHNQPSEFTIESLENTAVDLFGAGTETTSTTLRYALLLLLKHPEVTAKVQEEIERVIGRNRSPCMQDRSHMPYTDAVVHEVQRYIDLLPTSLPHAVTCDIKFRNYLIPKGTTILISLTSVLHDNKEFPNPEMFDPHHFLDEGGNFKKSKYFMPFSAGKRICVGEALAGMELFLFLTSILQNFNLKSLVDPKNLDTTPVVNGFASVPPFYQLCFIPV
SMILES,Potency [1] [µM],"activity change, negative = inhibition [2] [%]",Potency [3],"activity change, negative = inhibition [4] [%]","activity, negative = inhibition [5] [%]",Potency [6] [µM],Potency [7] [µM],Potency [8],Potency [9],Potency [10],Potency [11],Potency [12],Potency [13],outcome [14],Potency [15],"activity change, negative = inhibition [9]",Potency [16],outcome [17]
COc1cccc(-c2cncnc2NCc2cccs2)c1,> 11.4,-25,1.26 µM (active),9.12,-6.14,> 46,> 46,inactive,0.398 µM (active),1.58 µM (active),inactive,0.631 µM (active),inactive,inactive,–,–,–,–
COc1ccccc1CNc1cc(-c2ccccc2OC)ncn1,> 11.4,-14.2,2.51 µM (active),-2.18,-12.6,> 46,> 46,inactive,–,–,inactive,1.58 µM (active),inactive,inactive,inactive,31.3% [at 2.29 µM],–,–
COc1ccc2[nH]cc(CCNc3nc(-c4ccccc4CN(C)C)nc4ccccc34)c2c1,> 11.4,-0.774,25.1 µM (active),-26.8,4.15,> 46,> 46,inactive,–,–,inactive,–,inactive,inactive,inactive,–,inactive,inactive
c1cncc(-c2ccc3ncnc(N4CCNCC4)c3c2)c1,> 11.4,8.97,1.26 µM (active),26.4,0.928,> 46,> 46,inactive,–,–,inactive,–,inactive,inactive,inactive,–,inactive,inactive
CC(=O)NCCNc1ncnc2ccc(-c3ccc(C(=O)N(C)C)cc3)cc12,> 11.4,-14.6,25.1 µM (active),-1.21,-0.482,> 46,> 46,inactive,–,–,–,–,inactive,inactive,inactive,–,inactive,inactive

# Reference: PubChem BioAssay (NCATS)
